# This is a sample that favours compounds with a hit; in the whole collection about 3.8% have one here.
# VDR inhibitor – Inhibitors of the vitamin D receptor (VDR): qHTS; actives 0.93% (n = 400,000); Potency, µM, without a hit: max response, negative = inhibition, most hits filed as inhibitors; VDR-SRC2-3 peptide fluorescence polarization, 2 h; Vitamin D3 receptor (Homo sapiens), P11473; AID 504847, 2011; further: potency means the concentration at half of the fitted maximal effect; on the % scale 0 is the no-effect control and ±100 the full control effect
#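 Fluorescence polarization assay of small-molecule disruption of VDR binding to coregulator peptide SRC2-3. Compounds and controls pin-transferred, then read after 2 h incubation at ambient room temperature.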
# PLK1 PBD inh – qHTS for Inhibitors of PLK1-PDB (polo-like kinase 1 - polo-box domain): Primary Screen; Serine/threonine-protein kinase PLK1 (Homo sapiens), P53350; Plk1 PBD binding of FITC phosphopeptide, fluorescence polarization; Potency, µM, for inactives: max response, negative = inhibition, hits mostly inhibitors; actives 2.8% (n = 360,000); further: potency means the concentration at half of the fitted maximal effect; series mostly up to about 57 µM; on the % scale 0 is the no-effect control and ±100 the full control effect; nearly all actives have a fitted effect of over 65% in size
# Target sequence (P53350 whole entry, looked up, the tested form may be a part): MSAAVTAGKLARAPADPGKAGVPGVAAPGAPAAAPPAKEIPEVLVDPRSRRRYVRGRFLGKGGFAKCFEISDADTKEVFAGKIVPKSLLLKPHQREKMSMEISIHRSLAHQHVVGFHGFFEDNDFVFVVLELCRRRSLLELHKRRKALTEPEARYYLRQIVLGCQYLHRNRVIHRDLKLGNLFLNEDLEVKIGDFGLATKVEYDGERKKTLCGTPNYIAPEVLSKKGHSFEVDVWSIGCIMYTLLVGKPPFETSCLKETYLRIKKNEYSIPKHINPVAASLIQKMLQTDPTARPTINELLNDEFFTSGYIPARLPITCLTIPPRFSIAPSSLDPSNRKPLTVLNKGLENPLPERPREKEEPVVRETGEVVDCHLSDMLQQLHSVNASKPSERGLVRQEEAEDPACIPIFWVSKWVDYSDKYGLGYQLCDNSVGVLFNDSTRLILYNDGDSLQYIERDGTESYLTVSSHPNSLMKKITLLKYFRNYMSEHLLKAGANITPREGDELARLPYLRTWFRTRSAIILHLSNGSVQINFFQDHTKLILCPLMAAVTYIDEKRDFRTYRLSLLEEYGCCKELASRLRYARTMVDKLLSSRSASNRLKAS
# hERG WT inh – qHTS for Inhibitors of KCHN2 3.1: Wildtype qHTS; AID 720551, 2013; U2OS, BacMam KCNH2, thallium flux FluxOr; hits give low values; actives 0.37% (n = 340,000); activity change, % at 1.84 µM; Voltage-gated inwardly rectifying potassium channel KCNH2 (Homo sapiens), Q12809;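 active means maximum activity change below -70%; inconclusive means maximum activity change between -70% and -50%; inactive means maximum activity change above -50%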; further: on the % scale 0 is the no-effect control and ±100 the full control effect
#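 U2OS cells transduced with wild-type KCNH2 virus are loaded with FluxOr dye for 45 min, and thallium flux is measured in kinetic reads before and after stimulation buffer. Rate constants are normalized to DMSO controls.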
# KCNH2 3.1 block – qHTS for Inhibitors of KCHN2 3.1: Mutant qHTS | Potassium voltage-gated channel subfamily H member 2, brain isoform KCNH2 3.1 (human) | U2OS KCNH2 3.1, thallium flux FluxOr; hits give low values | activity change, % (tested at about 1.8 µM) | actives 0.95% (n = 340,000) | AID 720553, 2013;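 active means maximum activity change below -70%; inconclusive means maximum activity change from -70% to -50%; inactive means maximum activity change above -50%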;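 further: thallium influx rate constant from kinetic fluorescence after stimulation buffer; on the % scale 0 is the no-effect control and ±100 the full control effect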
#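 U2OS cells transduced with KCNH2 3.1 mutant virus (1.77 x 10^8 /mL, 4 h), plated overnight at 37 C, loaded 45 min with FluxOr dye plus Red40 quencher. Thallium flux rate constant from kinetic reads after stimulation buffer, normalised to controls.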
# CBFb-RUNX1 inh – qHTS Assay for Compounds Blocking the Interaction Between CBF-beta and RUNX1 for the Treatment of Acute Myeloid Leukemia | Potency, µM (top dose mostly 59.8 µM), inactives show at the top dose activity, negative = inhibition, hits mostly inhibitors | AlphaScreen CBFb-His/RUNX1-biotin binding, biochemical | 230,000 tested, under 10 active; further: % of control where 0% means no effect
#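 CBF-beta (His) and RUNX1 (biotin), 30 nM each; 20 min preassociation; + compound, 15 min; + beads 50 ng each (Ni, streptavidin), 90 min; RT; AlphaScreen read.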
# MBNL1-CUG inh – qHTS Assay for Inhibitors of MBNL1-poly(CUG) RNA binding; AID 2675, 2010; Potency, µM (titrated, usually from 57.5 µM), for the others: at the top dose activity change, negative = inhibition, actives largely listed as inhibitors; actives 0.036% (n = 280,000); TR-FRET MBNL1-His/biotin-(CUG)12 binding, 665/545 ratio; Muscleblind-like protein 1 (Homo sapiens), Q9NR56; active means well fitted inhibition curve with a large enough effect in the signal ratio, with a control signal flat, not every such curve was filed as active; inconclusive means small, poorly fitted or top-dose-only effect, or effect the other way, or a change in a side signal; inactive means no such curve, though single readings can be large or run the other way; the % refers to the signal ratio; further: potency means the concentration at half of the fitted maximal effect; on the % scale 0 is the no-effect control and ±100 the full control effect
#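 Ratiometric TR-FRET (665 over 545 nm, excitation 340 nm) tracks disruption of MBNL1-His/biotin-(CUG)12 complex after 60 min at room temperature, with compounds at 92 nM to 58 uM final.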
# The depositor's hits bear a star; ? = inconclusive; / = no result given. Unless noted, the call rests on the fitted dose curve; in most records, active means well fitted curve in the direction sought with a large enough effect; inconclusive means small, poorly fitted or top-dose-only effect, or another doubt; inactive means no such curve, though single readings can be large; an effect the other way counts as inactive or inconclusive.
SMILES,VDR inhibitor,PLK1 PBD inh,hERG WT inh,KCNH2 3.1 block,CBFb-RUNX1 inh,MBNL1-CUG inh
O=C(/C=C/c1ccc(Br)cc1)c1ccc(NC(=O)c2ccco2)cc1,2%,-6%,0,-3,7%,-2%
CCOC(=O)C1(CCCc2ccccc2)CCN(Cc2cnc(C)s2)CC1,-24%,-16%,-91*,-23,-2%,-6%
COc1cccc(CNC(=O)C2CCN(S(=O)(=O)c3ccc(C)cc3)CC2)c1,2%,3%,-9,16,/,2%
CC(=O)Nc1ccc(S(=O)(=O)NC(C(=O)O)C(C)C)cc1 (stereo unspecified),-8%,-9%,-5,-72*,/,/
O=C(O)C1CCN(C(=O)CSc2nc3ccccc3s2)CC1,?,24µM*,11,-15,8%,/
C=CCNC(=S)Nc1sc2c(c1C(N)=O)CCCC2,?,13µM*,-2,17,-2%,-2%
Cc1ccc(C(c2nnnn2CC2CCCO2)N2CCN(C)CC2)cc1 (stereo unspecified),-5%,3%,-3,8,10%,1%
COc1ccc(-c2c(C#N)c(SCC(N)=O)nc3c2CCCC3)cc1,7%,?,5,0,-3%,3%
O=C(O)C1=CC[C@@H](c2ccc(Cl)cc2)N(S(=O)(=O)c2ccc(Cl)cc2)[C@H]1c1ccc(Br)cc1,-28%,27µM*,6,7,/,/
CCOC(=O)C(NC(=O)c1cccc(Cl)c1)(Nc1sc2c(c1C(N)=O)CCC2)C(F)(F)F (stereo unspecified),-18%,27µM*,1,19,1%,9%
Cc1cccc(-c2nc(N3CCN(c4ccc(F)cc4)CC3)c3ccccc3n2)c1,1%,/,/,/,/,/
O=C(O)c1ccc(NC2=C/C(=N/S(=O)(=O)c3ccccc3)c3ccccc3C2=O)cc1,?,11µM*,-13,-5,?,?
Cc1ccc(C(=O)Nc2ccc3c(c2)OCO3)o1,-5%,12µM*,1,12,-2%,-4%
O=C(Nc1cc(F)ccc1F)N1CCC(CN2CCCC2)CC1,10%,/,/,/,/,/
CCN(CC)CCNC(=O)c1ccc(Cl)c(S(=O)(=O)Nc2ccccc2OC)c1,-3%,24µM*,22,4,2%,3%
